Test results: the supplement of paper PMC4723716
± gives the uncertainty stated by the source. In all, about 9,900 compounds were measured (“viability index relative to DMSO control”: median about 1, lowest 2% from about 0.85 on). The sample as a whole holds a higher share of the lowest values than the screen did.

System: Plasmodium falciparum NF54 stage V gametocytes
Test: viability index relative to DMSO control (fraction); higher = less gametocyte killing
Conditions: 2.5 µM, incubation time: 72 h
Method in brief: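 P. falciparum NF54 stage V gametocytes in serum-free screening medium (0.75% gametocytemia, 1.25% hematocrit, 10 µl) were incubated with compound at 2.5 µM in 1,536-well plates for 72 hr at 37°C under low oxygen. Then 3 µl of 2.5 µM MitoTracker Red CMXRos plus 0.13% saponin was added for one to two hours. One field per well was imaged, 20–70 µm2 red particles were counted, and the viability index was the count divided by the plate mean of DMSO wells.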

[1] = library set: Broad Institute DOS
[2] = library set: Broad Institute Blood Stage

Structure (SMILES)	viability index [1]	viability index [2]
C[C@H](CO)N1C[C@H](C)[C@@H](CN(C)Cc2cccc3c2OCCCO3)OCc2ccccc2-c2ccccc2C1=O	1.06 ± 0.093	
Cc1noc(C)c1NC(=O)N(C)C[C@H]1Oc2ccc(NC(=O)Cc3cn(C)c4ccccc34)cc2CC(=O)N([C@@H](C)CO)C[C@H]1C	0.941 ± 0.2	
O=C(C1CCCCC1)N1[C@H](CO)[C@@H](c2ccccc2)C12CN(Cc1cccc(Cl)c1)C2		0.748 ± 0.048
C[C@H](CO)N1C[C@H](C)[C@H](CN(C)Cc2ccc(Oc3ccccc3)cc2)Oc2ccc(N(C)C)cc2C1=O	1.01 ± 0.043	
COc1ccc2c3c([nH]c2c1)[C@@H](CO)N(C[C@]31CN(C1)C(=O)NC(C)C)C(=O)C1CCOCC1	1.03 ± 0.045	
CCCC#Cc1ccc2c(c1)O[C@H](CN(C)Cc1ccccn1)[C@H](C)CN([C@@H](C)CO)S2(=O)=O	0.847 ± 0.015	
COc1cccc(S(=O)(=O)N(C)C[C@H]2OCc3ccccc3-c3c(n(C)c4ccccc34)C(=O)N([C@@H](C)CO)C[C@H]2C)c1	0.833 ± 0.059	
COc1ccccc1C#Cc1ccc([C@H]2[C@@H](C#N)N(C(=O)C3CCCC3)[C@H]2CO)cc1		0.583 ± 0.18
C[C@@H]1CN([C@@H](C)CO)C(=O)c2ccccc2-c2ccccc2CO[C@@H]1CN(C)C(=O)Nc1cccc(Cl)c1Cl	0.946 ± 0.053	
CO[C@H]1CN(C)C(=O)c2cc(NC(=O)NC(C)C)ccc2OC[C@@H](C)N(C(=O)CN(C)C)C[C@H]1C	1.03 ± 0.043	
O=C(Nc1ccc2c(c1)[C@@H]1C[C@H](CC(=O)N3CCc4ccccc4C3)O[C@@H](CO)[C@@H]1O2)c1ccc2c(c1)OCO2	0.991 ± 0.038	
COc1ccccc1CN1CC[C@@H]2[C@H]1c1cc(-c3cccc(C(=O)N(C)C)c3)ccc1N[C@@H]2CO	1.09 ± 0.028	
CCS(=O)(=O)Nc1ccc2c(c1)C(=O)N(C)[C@H]1CC[C@H](CC(=O)NCCCN3CCOCC3)O[C@@H]1CO2	1.03 ± 0.07	
CCCC#Cc1ccc2c(c1)O[C@@H](CN(C)Cc1ccccn1)[C@@H](C)CN([C@@H](C)CO)S2(=O)=O	0.884 ± 0.045	
CC(C)(C)[S@](=O)N1Cc2cc(C(=O)N3CCOCC3)nc(-c3cccc(-c4ccccc4F)c3)c2[C@@H]1CCO	1.07 ± 0.044	
COc1ccccc1-c1ccc2c(c1)[C@@H]1[C@@H](CCN1S(=O)(=O)c1ccc(C)cc1)[C@H](CO)N2	0.836 ± 0.028	
COc1ccccc1-c1ccc2c(c1)[C@@H]1[C@@H](CCN1C(=O)C1CCC1)[C@H](CO)N2	0.655 ± 0.025	
C[C@@H]1COCn2nncc2CC[C@H](Cc2cccc(Cl)c2)C(=O)N1	1.09 ± 0.051	
COc1ccc(S(=O)(=O)Nc2ccc3c(c2)CC(=O)N([C@H](C)CO)C[C@@H](C)[C@H](CN(C)Cc2ccc(C(=O)Nc4ccccc4N)cc2)O3)cc1	0.966 ± 0.1	
COc1ccc2c3c([C@H](CO)N(Cc4ccccc4Cl)C[C@]33CN(C3)C(=O)CN(C)C)n(C)c2c1	0.782 ± 0.042	
O=C(C[C@@H]1CC[C@H]2NC[C@@H](O)COC[C@@H]2O1)NCc1ccc2c(c1)OCO2	1.07 ± 0.015	
COc1ccccc1-c1ccc2c(c1)[C@H]1[C@H](CCN1Cc1ccccc1F)[C@@H](CO)N2	1.02 ± 0.035	
O=C(NCC[C@H]1CC[C@@H](NC(=O)c2ccncc2)[C@H](CO)O1)Nc1ccc(Cl)cc1	1.17 ± 0.023	
C[C@H]1CN([C@@H](C)CO)C(=O)c2cc(NC(=O)Nc3cccc4ccccc34)ccc2O[C@@H]1CN(C)S(=O)(=O)c1cccs1	1.06 ± 0.026	

Structure (SMILES)	viability index [1]	viability index [2]
C[C@H](CO)N1C[C@H](C)[C@H](CN(C)Cc2ccccc2C(F)(F)F)OCc2ccccc2-c2ccccc2C1=O	1 ± 0.015	
O=C(N[C@@H]1CC[C@H](CC(=O)N2CCOCC2)O[C@H]1CO)c1cccc(F)c1	1.07 ± 0.062	
COCC#Cc1ccc([C@@H]2[C@H](CO)N3CCCCN(Cc4cccnc4)C[C@@H]23)cc1	1.03 ± 0.068	
CO[C@@H](CN(C)Cc1nccs1)[C@@H](C)CN([C@@H](C)CO)S(=O)(=O)c1ccc(F)cc1	1.04 ± 0.0028	
COc1ccc([C@@H]2C/C=C\C[C@H](c3ccc(F)cc3)NC(=O)CCC(=O)N2)c(OC)c1	1.015 ± 0.01	
COc1cccc(S(=O)(=O)N(C)C[C@H]2OCc3ccccc3-c3c(n(C)c4ccccc34)C(=O)N([C@H](C)CO)C[C@@H]2C)c1	0.975 ± 0.027	
COc1cccc(C#Cc2ccc([C@@H]3[C@@H](C#N)N(C(=O)C4CCCCC4)[C@H]3CO)cc2)c1		0.7 ± 0.1
COc1ccc(S(=O)(=O)N(C)C[C@H]2OCCCC[C@H](C)Oc3ccc(NC(=O)Cc4ccccc4)cc3C(=O)N([C@H](C)CO)C[C@H]2C)cc1	0.9061 ± 0.001	
CC(C)C#Cc1ccc([C@@H]2[C@H]3CN(C(=O)Cc4ccccc4)CC(=O)N3[C@H]2CO)cc1	0.864 ± 0.047	
COc1ccc(S(=O)(=O)Nc2ccc3c(c2)C(=O)N([C@@H](C)CO)C[C@H](C)[C@H](CN(C)S(=O)(=O)c2ccc(Cl)cc2)OCCCC[C@@H](C)O3)cc1	0.953 ± 0.064	
CNC[C@H]1OCCCC[C@@H](C)Oc2ccc(NC(=O)Nc3ccc(OC)cc3)cc2C(=O)N([C@@H](C)CO)C[C@@H]1C	0.965 ± 0.12	
C[C@H](CO)N1C[C@H](C)[C@H](CN(C)Cc2ccc(-c3ccccc3)cc2)Oc2c(NS(C)(=O)=O)cccc2C1=O	0.827 ± 0.011	
CCS(=O)(=O)Nc1ccc2c(c1)C(=O)N(C)[C@@H]1CC[C@H](CC(=O)NCc3ccc(OC)cc3)O[C@H]1CO2	1.01 ± 0.078	
O=S(=O)(c1ccc(-c2ccccc2)cc1)N1C[C@@H]2N[C@H](C1)[C@@H]2c1ccc(-c2ccncc2)cc1	1.072 ± 0.0057	
CCCC(=O)N1C[C@]2(CN(Cc3nccs3)C2)c2c([nH]c3cc(OC)ccc23)[C@@H]1CO	1 ± 0.024	
C[C@H]1CN([C@@H](C)CO)S(=O)(=O)c2ccc(C#Cc3cccc(F)c3)cc2O[C@H]1CN(C)S(=O)(=O)c1cn(C)cn1	1.04 ± 0.054	
CCCNC(=O)N1C[C@]2(CCN(CC2)C(=O)Nc2cccc(F)c2)c2c([C@H]1CO)n(C)c1cc(OC)ccc21	0.991 ± 0.079	
C[C@H]1CN([C@@H](C)CO)C(=O)CCCn2nncc2CO[C@@H]1CN(C)Cc1ccccc1C(=O)O	1.04 ± 0.031	
N#Cc1cccc(-c2ccc3c(c2)[C@@H]2[C@@H](CCN2S(=O)(=O)c2ccc(F)cc2)[C@H](CO)N3)c1	0.844 ± 0.062	
COc1ccccc1C#Cc1ccc([C@@H]2[C@H](CO)N3CCCCN(C(=O)C4CCC4)C[C@@H]23)cc1	0.967 ± 0.025	
COc1ccccc1C#Cc1ccc([C@H]2[C@H]3CN(C(=O)C4CCC4)CCCCN3[C@H]2CO)cc1	0.971 ± 0.013	
Cc1noc(C)c1C(=O)N(C)C[C@H]1OCc2ccccc2-c2ccccc2C(=O)N([C@@H](C)CO)C[C@@H]1C	1.01 ± 0.065	
OC[C@H]1Nc2ccc(C#Cc3ccc(F)cc3)cc2[C@@H]2[C@H]1CCN2Cc1ccc2c(c1)OCO2	1.06 ± 0.019	
Cc1ccc(S(=O)(=O)N2CC[C@@H]3[C@H]2c2cc(-c4cccc(C(=O)N(C)C)c4)ccc2N[C@@H]3CO)cc1	0.885 ± 0.055	

Structure (SMILES)	viability index [1]	viability index [2]
COc1ccc(NC(=O)N(C)C[C@H]2Oc3ccc(NC(=O)Nc4cccc5ccccc45)cc3CC(=O)N([C@H](C)CO)C[C@@H]2C)cc1	0.968 ± 0.027	
COc1ccc([C@H]2C/C=C/C[C@H](C)Oc3ccccc3C(=O)N(C)[C@@H](Cc3ccccc3)C(=O)N2)c(OC)c1.COc1ccc([C@H]2C/C=C\C[C@H](C)Oc3ccccc3C(=O)N(C)[C@@H](Cc3ccccc3)C(=O)N2)c(OC)c1	0.861 ± 0.046	
COc1ccc2c3c([C@H](CO)N(C[C@]33CN(C3)S(=O)(=O)c3cn(C)cn3)C(=O)Nc3ccc(F)cc3)n(C)c2c1	1.114 ± 0.0043	
C[C@H]1CN([C@@H](C)CO)C(=O)c2c(c3ccccc3n2C)-c2ccccc2CO[C@@H]1CN(C)C(=O)Nc1ccccc1C(F)(F)F	1.009 ± 0.0034	
O=C(O)[C@H]1[C@H](CO)[C@H]2Cn3c(ccc(C4=CCCCC4)c3=O)[C@H]2N1Cc1ccc2c(c1)OCO2	1.01 ± 0.026	
Cc1ccc(S(=O)(=O)N2CC[C@H]3[C@H](CO)Nc4ccc(-c5cccc(C(=O)N(C)C)c5)cc4[C@H]32)cc1	0.7 ± 0.018	
COc1ccccc1C#Cc1ccc([C@H]2[C@@H](C#N)N(C(=O)C3CCC3)[C@@H]2CO)cc1	1.05 ± 0.038	
C[C@H](CO)N1C[C@H](C)[C@H](CN(C)S(=O)(=O)c2ccc(C(F)(F)F)cc2)OCc2ccccc2-c2c(n(C)c3ccccc23)C1=O		0.693 ± 0.051
COc1ccccc1C#Cc1ccc([C@@H]2[C@@H](C#N)N(C(=O)C3CCC3)[C@H]2CO)cc1	1.03 ± 0.022	
COc1ccccc1CN1[C@@H]2CNC[C@H]1[C@@H]2c1ccc(-c2cccnc2)cc1	1.09 ± 0.1	
N#C[C@H]1N[C@H](CO)[C@@H]1c1ccc(C#Cc2ccccc2F)cc1	1.07 ± 0.076	
O=S(=O)(c1ccc(F)cc1)N1C[C@@H]2N[C@H](C1)[C@H]2c1ccc(/C=C/c2ccccc2)cc1	1.04 ± 0.055	
COc1ccc2c3c([C@H](CO)NC[C@]33CCN(Cc4ccc(cc4)-c4ccccn4)CC3)n(C)c2c1		0.835 ± 0.04
Cc1cccc(S(=O)(=O)N2CC[C@@H]3[C@H]2c2cc(-c4ccccc4F)ccc2N[C@@H]3CO)c1	0.926 ± 0.08	
O=S(=O)(c1ccccc1)N1CCCCN2[C@H](C1)[C@H](c1ccc(C#CC3CCCC3)cc1)[C@@H]2CO	1.03 ± 0.031	
CCC(=O)Nc1ccc2c(c1)C(=O)N(C)C[C@@H](OC)[C@@H](C)CN(Cc1nccs1)[C@H](C)CO2	1.16 ± 0.082	
C[C@H]1CN([C@@H](C)CO)C(=O)Cc2cc(NC(=O)CCC(F)(F)F)ccc2O[C@H]1CN(C)CC1CC1	1.0278 ± 0.00041	
CC(C)NC(=O)Nc1cccc2c1O[C@H](CN(C)C(=O)Nc1ccccc1)[C@@H](C)CN([C@@H](C)CO)C2=O	1.09 ± 0.07	
C[C@@H]1CN([C@@H](C)CO)C(=O)c2ccccc2-c2ccccc2CO[C@@H]1CN(C)Cc1cccc2c1OCCCO2	1 ± 0.11	
CC(C)C#Cc1ccc([C@H]2[C@@H](CO)N3C(=O)CN(C(=O)Cc4ccccc4)C[C@@H]23)cc1	1.07 ± 0.021	
COc1ccc(S(=O)(=O)Nc2ccc3c(c2)CC(=O)N([C@H](C)CO)C[C@@H](C)[C@@H](CN(C)Cc2ccc(C(=O)Nc4ccccc4N)cc2)O3)cc1	0.956 ± 0.014	
N#C[C@H]1[C@@H](c2ccccc2C2=CCCC2)[C@H](CO)N1C(=O)Cc1ccncc1	1.07 ± 0.13	
CN(C)C(=O)c1cccc(-c2ccc3c(c2)[C@@H]2[C@@H](CCN2C(=O)Cc2ccccc2)[C@@H](CO)N3)c1	1.04 ± 0.025	
